From PubChem
The entries come from a sample that favours hits as a whole.
GIRK2 activator – activators of NPY4-receptor-primed GIRK2 channels, summary, cell-based, HEK293, thallium flux | 34,000 tested, under 10 active | G protein-activated inward rectifier potassium channel 2 (Homo sapiens), P48051 | AID 1259324, 2017 | activation (% efficacy), % for hits at 37.5 µM | HEK293 GIRK2/NPY4 cells, thallium flux fluorescence;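 active means primary screen hit, no activity in plain HEK293 cells, and in GIRK2-only cells above 5% efficacy rising with concentration; inactive means the rest, including fluorescent compounds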;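 further: efficacy is normalized control-subtracted fluorescence 15 s after thallium addition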
Target sequence (P48051 whole entry, looked up): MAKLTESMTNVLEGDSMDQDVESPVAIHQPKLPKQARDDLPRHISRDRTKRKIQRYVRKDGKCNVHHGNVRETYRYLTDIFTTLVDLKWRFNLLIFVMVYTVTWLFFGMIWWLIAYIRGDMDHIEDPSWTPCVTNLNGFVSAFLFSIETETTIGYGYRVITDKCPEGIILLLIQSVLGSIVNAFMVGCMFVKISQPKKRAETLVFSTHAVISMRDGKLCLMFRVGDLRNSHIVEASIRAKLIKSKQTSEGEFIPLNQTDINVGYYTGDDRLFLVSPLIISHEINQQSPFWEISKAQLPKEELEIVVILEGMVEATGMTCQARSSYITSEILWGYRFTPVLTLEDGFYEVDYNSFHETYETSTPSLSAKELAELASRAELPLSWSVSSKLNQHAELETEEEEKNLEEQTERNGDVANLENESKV
GluA2 TARP mod – modulators of GluA2-stargazin AMPA receptor complexes, primary screen, cell-based, membrane potential dye | 3.5% of 40,000 active | HEK293 GluA2+stargazin, membrane potential dye (FDSS), glutamate EC50; hits were called plate by plate, in both directions | calls only at 30 µM | Voltage-dependent calcium channel gamma-2 subunit (Mus musculus) + Glutamate receptor 2 …;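 active means any of four per-well response measures lying three or more SD from its plate-wide compound average, in either direction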
Large screens that a line does not name were inactive.

O=C(CCCNC(=O)c1ccc(=O)[nH]c1)Nc1cccc2cccnc12	none
COc1ccc(C)cc1S(=O)(=O)NCC1CCS(=O)(=O)C1 (stereo unspecified)	none
Cc1cc(N(C)C)nc(NCCNC(=O)c2ccc(Br)o2)n1	none (no result: GluA2 TARP mod)
CNC(=O)c1cccc(-c2noc(C3CN(C(=O)CSc4ccc(F)cc4)C3)n2)c1	none (no result: GluA2 TARP mod)
CCCc1nnsc1C(=O)N1CCN(Cc2nc(-c3ccc(F)cc3)cs2)CC1	GluA2 TARP mod active
CC(=O)Cn1c(=O)c2c(nc3n2CCCN3c2cccc(C)c2)n(C)c1=O	none (no result: GIRK2 activator)
COc1ccc(-c2csc(CN3CCN(C(=O)c4ccc(F)cc4F)CC3)n2)cc1	none (no result: GIRK2 activator)
COC(=O)c1ccc(NC(=O)C(=O)NCc2nc(-c3ccccc3)no2)cc1	none
Cc1ccc(C(=O)Nc2nnc(-c3cccs3)o2)cc1C	none (no result: GIRK2 activator)
COc1ccc2c(=O)c(-c3ccccc3OC)coc2c1	GluA2 TARP mod active
CC(C)CNC(=O)C(=O)NCC(c1cccn1C)N1CCc2ccccc2C1 (stereo unspecified)	none
COC(=O)c1ccc2c(=O)n(CCN3CCCc4ccccc43)c(=S)[nH]c2c1	none
COc1ccc(NC(=O)CSc2nc(-c3sc(-c4ccccc4)nc3C)cc(=O)[nH]2)cc1Cl	none (no result: GluA2 TARP mod)
COc1ccc(Nc2cc(C)nc(-n3cc([N+](=O)[O-])cn3)n2)cc1Cl	GluA2 TARP mod active
O=C(NC1CCCCCC1)C1c2ccccc2C(=O)N1CCC1=CCCCC1 (stereo unspecified)	GluA2 TARP mod active
Cc1ccc(C(=O)Nc2ccc(C(=O)NCCNC(=O)c3ccccc3C)cc2)cc1	GluA2 TARP mod active (no result: GIRK2 activator)
Nc1c(C(=O)N2CCCC2)sc2nc(-c3ccco3)c3c(c12)CCCC3	GluA2 TARP mod active (no result: GIRK2 activator)
O=S(=O)(NCc1ccncc1)c1ccc2c(c1)OCCO2	none (no result: GIRK2 activator)
O=C(Cc1cc(-c2ccco2)on1)NCc1c(F)cccc1F	none
CCCCn1c(NCCCN2CCOCC2)nc2c1c(=O)[nH]c(=O)n2C	none
N=c1c(C(=O)NC2CCCC2)cc2c(=O)n3ccccc3nc2n1C1CCCC1	GluA2 TARP mod active
Cn1nccc1C(=O)Nc1cccc2c1C(=O)NC2=O	none (no result: GluA2 TARP mod)
O=S(=O)(NCC#CCN1CCc2ccccc2C1)c1cccc(Cl)c1	none
CCOc1ccc(S(=O)(=O)N2CCCC(C)C2)c2ccccc12 (stereo unspecified)	none (no result: GIRK2 activator)
Cn1c(=O)c2c(nc(N3CCN(Cc4ccccc4)CC3)n2CC(O)COc2ccc(Cl)cc2)n(C)c1=O (stereo unspecified)	GluA2 TARP mod active (no result: GIRK2 activator)
Cc1ccc(NC(=O)CSC2=NC3(CCCC3)Nc3ccccc32)c(Cl)c1	none
CCn1ccc(C(=O)Nc2nc(C)c(C(C)=O)s2)n1	none (no result: GluA2 TARP mod)
O=C(NCC1(O)CCOCC1)C(=O)Nc1ccc(F)c(F)c1	GluA2 TARP mod active
O=C(CC1CCCCN1S(=O)(=O)c1ccccc1)NCCC1=CCCCC1 (stereo unspecified)	GluA2 TARP mod active
COc1nn(C)cc1C(=O)NCC(O)(c1ccccc1)C1CC1 (stereo unspecified)	none (no result: GIRK2 activator)
Cc1ccc(-n2ccnc2N2CCN(C(=O)CCc3ccccc3)CC2)cc1	none
CS(=O)(=O)N1CCCCC1C(=O)O (stereo unspecified)	none
COc1cc([N+](=O)[O-])ccc1NC(=O)c1ccc(=O)n(Cc2ccccc2F)c1	GluA2 TARP mod active
Cc1ccccc1Cn1cc(C(=O)Nc2cccc([N+](=O)[O-])c2)ccc1=O	none
CC(c1ccccc1)n1c(N2CCCC2)nc2c1c(=O)n(C)c(=O)n2C (stereo unspecified)	none
Cn1nnc2c(N3CCN(C(=O)NCc4cccc5ccccc45)CC3)ncnc21	none (no result: GluA2 TARP mod)
CC(C)S(=O)(=O)c1ccc(C(=O)Nc2sc3c(c2C(N)=O)CCCC3)cc1	none
CC(C)(C)c1ccc(OCC(=O)NCCCN2CCOC(c3ccccc3)C2)cc1 (stereo unspecified)	none
O=C1CCS(=O)(=O)N1c1ccc(S(=O)(=O)NCCc2cccs2)cc1	GluA2 TARP mod active
O=C1c2ccccc2C(=O)N1CCCCN1CCN(C2CCCCC2)CC1	none
CCOc1ccc(OCCNC(=O)c2cc3cccc(OCC)c3oc2=O)cc1	none
Cc1ccc(Cl)cc1N1CCN(C(=O)Cn2c(-c3cnccn3)nc3ccccc32)CC1	GluA2 TARP mod active
CSc1ccccc1CN1CCC(CNC(=O)/C=C/c2ccccc2)CC1	GluA2 TARP mod active
COc1ccc(S(=O)(=O)NCC#CCN2CCc3ccccc3C2)cc1C	GluA2 TARP mod active
CC(CCc1ccccc1)NC(=O)C1CCC(Cn2c(=S)[nH]c3ccccc3c2=O)CC1 (stereo unspecified)	none
Cc1nc2c(sc3cccc(F)c32)c(=O)n1CC(=O)NC1CCCCC1	none (no result: GluA2 TARP mod)
CCOC(=O)c1ccccc1NC(=O)CN1CCCN(Cc2ccccc2Cl)S1(=O)=O	GluA2 TARP mod active
CS(=O)(=O)N1CCCc2ccc(NC(=O)C(=O)NCCO)cc21	none
COc1ccc(C(=O)CSc2ccnc3c2c(=O)n(C)c(=O)n3C)cc1	none
COc1ccc(NC(=O)NCC(c2ccccc2Cl)N(C)C)cc1OC (stereo unspecified)	GluA2 TARP mod active
OCc1nc2ccccc2n1Cc1c(F)cccc1Cl	none (no result: GIRK2 activator)
CCNC(=O)Cc1cc(=O)oc2cc(OC)ccc12	none
